# High-throughput results from PubChem BioAssay.
# Shiga inhibitor – Shiga toxin inhibition; AID 2315; inhibition, % at 38.7 µM; Vero cells, Shiga toxin protein synthesis inhibition reporter; hit rate 9.2% among 290,000; in the data active = inhibition mostly above about 28%, no sharp cut-off; inactive = mostly below about 43%; note: 0% is about no effect
# FMDV inh – foot and mouth disease virus antiviral activity | Potency, µM (titrated, usually from 57.9 µM), inactives show at the top dose activity change, negative = inhibition, most hits filed as inhibitors | hit rate 1.2% among 410,000 | AID 1159524 | FMDV antiviral cell-based qHTS; calls by dose curve; tested in HEK293T cells; note: read-out not given here; potency is the fitted concentration of half-maximal effect; % is set by controls: 0 for no effect and ±100 for the full control effect; nearly all actives have a fitted effect of over 45% in size
# Sm TGR inh – inhibitors of Schistosoma mansoni thioredoxin glutathione reductase. Q962Y6. purified TGR, DTNB reduction, TNB absorbance 405 nm. Potency, µM (doses to about 114 µM), inactives show at the highest dose activity change, negative = inhibition, usual class: inhibitors. hit rate 3% among 360,000. AID 485364; active = well fitted inhibition curve with a large enough effect; inconclusive = small, poorly fitted or top-dose-only effect; inactive = no such curve, though single readings can be large or run the other way; note: potency is the fitted concentration of half-maximal effect; % is set by controls: 0 for no effect and ±100 for the full control effect; nearly all actives have a fitted effect of over 60% in size
#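 First, TGR (20 nM dispensed) and NADPH were mixed with compound. Second, a 15 min room-temperature incubation followed. Third, further NADPH and then DTNB were added to start the reaction. Finally, TNB absorbance was monitored kinetically.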
# Cycloheximide cs – counter-screen for Shiga toxin inhibitors: cycloheximide protein synthesis inhibition. cell reporter, cycloheximide protein synthesis inhibition counterscreen. max response, %. hit rate 12% among 300,000; in the data active = max response mostly above about 13%, no sharp cut-off; inactive = mostly below about 14%; note: read at 38.3 µM for the half of the compounds with a filed dose; 0% is about no effect
# Active calls of the source: *; i = inactive; ? = inconclusive; . = no result given; + = active, no number. An excerpt weighted towards active compounds, which were near 12% of everything screened.
SMILES,Shiga inhibitor,FMDV inh,Sm TGR inh,Cycloheximide cs
COc1ccc(-n2nc(C)c3sc(C)nc3c2=O)cc1,46,5%,0%,9.6*
O=C(NCCc1nnc2n1CCN(Cc1ccc(F)c(F)c1)CC2)c1ccoc1,.,-5%,.,.
Cc1cccc(-c2nc(N)nc(N)n2)c1,48,54%,10%,34*
CCC(Sc1nc2ccsc2c(=O)n1-c1ccc(Cl)c(C)c1)C(=O)NCc1ccco1 (stereo not drawn),44*,0%,?,25*
O=C(N/N=C/c1cc([N+](=O)[O-])ccc1O)c1ccc2c(c1)OCCO2,17,6%,5%,18*
Cc1nn(-c2ccccc2)cc1C(=S)Nc1ccccc1,64*,32%,-8%,27*
CCOc1cc(C2C(C(=O)c3ccccc3)=C(C(=O)OC)Nc3nnnn32)ccc1O (stereo not drawn),33,-1%,-25%,23*
Cc1nn(-c2ccccc2)c(C)c1/C=N/NC(=O)c1cc(C2CC2)[nH]n1,-1,-3%,-15%,14*
COc1ccc(-c2ccc(NS(=O)(=O)c3cccc(Cl)c3)cc2)nn1,.,18%,-1%,.
OC1(c2ccc(F)cc2)CCNC1 (stereo not drawn),-16,12%,-20%,-4
CN(C)CCCNC(=O)/C(=N\O)c1ccccc1,-15,0%,-3%,1
CCOc1cc(/C=C(\C#N)C(=O)Nc2ccccn2)ccc1O,44,30%,18µM*,13*
COc1ccc(CCNC(=O)Cc2c(C)c3cc4c(C(C)(C)C)coc4c(C)c3oc2=O)cc1,.,-3%,3%,.
O=C1Oc2ccccc2C(=O)/C1=C\N1CCN(c2ccccc2)CC1,10,-19%,-21%,26*
CC(=O)c1cccc(-n2c(=O)c3c4c(sc3n(Cc3ccccc3Cl)c2=O)CN(C(C)=O)CC4)c1,.,-12%,6%,.
CCc1cccc(NC(=O)c2ccc(NC(=O)N3CCSc4ncccc43)cc2)c1,.,28µM*,2%,.
Cc1ccc(CCNC(=O)CN2C(=O)COc3ccc(S(=O)(=O)N4CCCCCC4)cc32)cc1,.,7%,5%,.
Cc1ccc(CCC(=O)Nc2ccc(Br)cc2)o1,15,20%,-24%,18*
O=C(NCCc1cn2ccccc2n1)c1ccc(Br)o1,-1,-13%,-4%,-3
CN(C)c1cccc2c(/C=N/O)ccc(N(C)C)c12,0,-21%,-22%,4
COc1ccc(C(=O)N/N=C(\C)Cn2cnc([N+](=O)[O-])n2)cc1,26,1%,4%,12
Cc1ccc(CN2CCN(CC(=O)N/N=C/c3ccccc3F)CC2)cc1,118*,50%,6%,37*
COc1cccc(NC(=S)Nc2cccc3ccccc23)c1,110*,15%,1%,85*
Clc1ccc(-c2nc3cc(CN4CCCCC4)ccc3o2)cc1,54*,13%,2%,36*
CC(=O)c1ccc(NC(=O)c2cc3sccc3n2Cc2ccc(F)cc2)cc1,.,0%,5%,.
SMILES,Shiga inhibitor,FMDV inh,Sm TGR inh,Cycloheximide cs
COc1ccc(Nc2nc(Cl)nc(Nc3ccc(OC)cc3OC)n2)c(OC)c1,-2,-23%,?,-4
COc1ccccc1NC(=O)N1CCC(CN2CCc3ccccc3C2)CC1,.,-5%,0%,.
CCOC(=O)c1ccc(NC(=O)C2COc3ccccc3O2)cc1 (stereo not drawn),.,15%,9%,-2
CCN(CC)CCNC(=O)c1ccc2c(c1NCCO)C(=O)c1ccccc1C2=O,40*,-26%,-34%,17
CN(C)S(=O)(=O)c1ccc(C(=O)OCc2ccc([N+](=O)[O-])cc2)cc1,18,16%,2%,13*
CC(=O)N1CCCc2ccc(NS(=O)(=O)c3ccc(C)c(C)c3)cc21,1,-7%,0%,0
CCOc1ccc2nc(NC(=O)CS(=O)(=O)c3ccccc3)sc2c1,+,12%,-13%,26*
Cc1csc(NC(=O)c2ccc(S(=O)(=O)N3CCN(C)CC3)cc2)n1,58*,27%,0%,32*
Cc1cc(C=C2C(=O)c3ccccc3C2=O)c(C)n1-c1ccc(Cl)cc1,-6,-6%,-11%,14*
Cc1nn(CC(=O)NCc2ccc(N(C)C)cc2)c(=O)c2nn(-c3ccccc3)c(C)c12,.,-18%,10%,.
COc1ccc(CNC(=O)Cc2c(C)c3cc4c(C)coc4cc3oc2=O)cc1OC,.,-9%,-1%,.
O=C(Cn1ncc2c(=O)oc3ccccc3c21)N1CCN(c2ccc(Cl)cc2)CC1,.,0%,-6%,.
Cc1ccc(C)c(N2CCN(CCCNC(=O)Cn3c(-c4cccs4)cc4ccccc43)CC2)c1,.,0%,-1%,.
O=C(Nc1ccccc1C(=O)NC(Cc1ccccc1)C(=O)O)c1ccco1 (stereo not drawn),-3,-11%,0%,5
COc1ccc(OC)c(NC(=O)c2cc3ccccc3o2)c1,93,31%,-3%,27*
CC(NC(=O)CCc1nnc(Cc2cccc(C(F)(F)F)c2)o1)C1CC1 (stereo not drawn),92*,29%,8%,53*
COc1cc2c(cc1OC)C1O[C@](CCCCN3C(=O)c4ccccc4C3=O)(C2)OC2=C1C(=O)CCC2,i,.,?,-1
COc1ccc(-c2c(C#N)c(SCC(=O)Nc3ccc(C)c(C)c3)nc(C)c2C(=O)Nc2ccccc2)cc1OC,.,2%,2%,.
CCCC[C@H]1C(=O)O[C@H](C)[C@H](NC(=O)c2cccc(NC=O)c2OC)C(=O)O[C@@H](C)[C@@H]1OC(=O)CC(C)C,-5,0%,.,-7
COc1ccc(CNC(=O)CSc2ncc3c(n2)-c2ccc(Cl)cc2N(Cc2ccc(F)cc2)S3(=O)=O)cc1OC,.,?,7%,.
CC(C)(C)C(=O)COC(=O)c1cc2ccccc2cc1O,39,41%,-3%,25*
O=C(Nc1ccc2sccc2c1)c1cccc(N2C(=O)CCC2=O)c1,92*,53%,1%,37*
O=C(CN1C(=O)COc2ccc(S(=O)(=O)N3CCCC3)cc21)NCCc1ccc(Cl)cc1,.,8%,6%,.
Cc1c(NC(=O)C(C)OC(=O)CC2Sc3ccccc3NC2=O)c(=O)n(-c2ccccc2)n1C (stereo not drawn),25,47%,0%,13*
CCC(C(=O)Nc1ccccc1OC)n1nc(C)c2sc3ccccc3c2c1=O (stereo not drawn),.,-20%,21%,.
SMILES,Shiga inhibitor,FMDV inh,Sm TGR inh,Cycloheximide cs
CCOC(=O)c1c(NC(=O)c2cc(-c3cccc(Cl)c3)on2)sc(C(C)=O)c1C,.,-5%,0%,.
N#CC1=C(N)OC2=C(CC/C2=C\c2ccccc2)C1c1ccccc1 (stereo not drawn),20,18µM*,11µM*,22
O=C(N/N=C/c1ccc2cccnc2c1)c1ccco1,72*,-3%,-1%,25
Cc1ccc2nc(NCCCN3CCOCC3)c(C=NCCCN3CCOCC3)c(=O)n2c1,25,29%,-18%,9.9*
Cc1cccc(C)c1NC(=O)CCCn1c(=O)c2cccn2c2ccccc21,.,-18%,-14%,.
Cc1c(C(=O)OC/C(O)=C(\C#N)c2nc3ccccc3[nH]2)oc2ccc(Br)cc12,-7,-22%,-21%,-3
Cc1c(Cl)cnc(NC(=O)COC(=O)C(NC(=O)c2ccco2)C(C)C)c1Cl (stereo not drawn),11,?,35µM*,-1
Cc1cccc(OCCn2cccc2/C=C2/C(=O)NC(=O)N(Cc3ccco3)C2=O)c1,21,-2%,4µM*,14
Cc1cc(C)n(-c2ccc(C(=O)O)cc2)n1,-5,11%,1%,-2
CCOc1ccc(-n2c(SCC(=O)c3ccccc3)nc3c([nH]c4ccccc43)c2=O)cc1,.,-15%,6%,.
CCCC(C)C(=O)Nc1ccc2c(c1)OCCO2 (stereo not drawn),86*,0%,-6%,50*
